This note sets out measurements from PubChem BioAssay (Tox21).

Values without a mark were called inactive. Inconclusive results are not listed. Activity calls are given as the source filed them. Unless noted, calls come from the whole dose curve; as a rule, active = well fitted curve in the direction sought with a large enough effect in the repeat runs; inconclusive = weak or mixed curves; inactive = no such curve, though single readings can be large; an effect the other way counts as inactive or inconclusive.

Assay [1] is described as follows: qHTS assay for small molecule agonists of the p53 signaling pathway (AID 651631; calls by dose curve; note: nearly all actives have a fitted effect of over 15% in size). Put shortly: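 HCT-116 cells carrying a beta-lactamase reporter under p53 response elements were dosed with compound for 16 h at 37 °C. LiveBLAzer B/G FRET substrate was then added for 2 h at room temperature, and fluorescence intensity was read to detect pathway agonism.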
On the technique in general: Quantitative high-throughput screening tests each substance at several concentrations.

Assay [2] is described as follows: qHTS assay for small molecules that induce genotoxicity in human embryonic kidney cells expressing luciferase-tagged ATAD5 (AID 651632). Note: nearly all actives have a fitted effect of over 15% in size. Put shortly: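 Genotoxicity read-out via ATAD5-luciferase: HEK293T cells, 16 hr compound incubation at 37C, Amplite detection.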
A short description of assay [3]: qHTS assay for small molecule agonists of the p53 signaling pathway - cell viability (AID 651633; calls by dose curve;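 note: p53RE-bla HCT reporter cells with a stable beta-lactamase p53 reporter; series mostly up to about 83 µM; nearly all actives have a fitted effect of over 30% in size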). A digest of the protocol:
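p53RE-bla cells were treated with compound for 16 hours at 37 C. Cytotoxicity was then measured as CellTiter-Glo luminescence after 30 min at room temperature.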

The nature of assay [4]: qHTS assay for small molecules that induce genotoxicity in human embryonic kidney cells expressing luciferase-tagged ATAD5 - cell viability (AID 651634; calls by dose curve; note: nearly all actives have a fitted effect of over 25% in size). A digest of the protocol: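 Live-cell protease activity (CellTiter-Fluor, fluorescence) indicates viability. HEK293T cells with luciferase-tagged ATAD5; 15.5 hr compound treatment at 37C.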
Assay [5] in a line: qHTS assay for small molecule disruptors of the mitochondrial membrane potential - cell viability (AID 720634; calls by dose curve;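 note: human HepG2 liver cancer cells; series mostly up to about 83 µM; nearly all actives have a fitted effect of over 20% in size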). A digest of the protocol: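 Human hepatoma HepG2 cells were treated for 1 hr with test chemicals, then given m-MPI dye and CellTiter-Glo. Cell viability reflects luminescence proportional to cellular ATP.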
Assay [6] in a line: qHTS assay for small molecule disruptors of the mitochondrial membrane potential (AID 720635). Put shortly: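 HepG2 cells exposed to compound 1 hr at 37C, then Mito-MPS dye 30 min. Ratio read of aggregate (540/590 nm) versus monomer (490/535 nm) fluorescence.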
The nature of assay [7]: qHTS assay to test for compound auto fluorescence at 590 nm (red) in HepG2 cells (AID 720674). A digest of the protocol:
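Fluorescence at 590 nm emission following 540 nm excitation was recorded from HepG2 wells one hour after compound transfer, with DMSO-only wells as vehicle and Rose Bengal sodium equivalency as the scale.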

The nature of assay [8]: qHTS assay to test for compound auto fluorescence at 460 nm (blue) in HEK293 cells (AID 720678). A digest of the protocol: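 After cell attachment (4-5 hr, 37C), compounds were pinned onto HEK293 monolayers in 10% dialyzed FBS medium. The blue channel (405/460 nm) was read following overnight culture. Equivalency was calculated against triamterene.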
A short description of assay [9]: qHTS assay to test for compound auto fluorescence at 590 nm (red) in HEK293 cells (AID 720679). Put shortly:
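Plates of HEK293 cells (10% dialyzed FBS) are treated with 23 nL compound or DMSO vehicle after a 4-5 hr attachment period, incubated overnight at 37C, and read for red fluorescence at 540/590nm.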

Assay [10] can be described thus: qHTS assay to test for compound auto fluorescence at 535 nm (green) in HEK293 cells (AID 720680).
Assay [11] is described as follows: qHTS assay to test for compound auto fluorescence at 460 nm (blue) in HEK293 cell free culture (AID 720681). Put shortly: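 Compounds were added to cell-free DMEM with 10% FBS and fluorescence read directly. The blue channel used 405 nm excitation and 460 nm emission, with triamterene as the reference fluorophore.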
Assay [12] is described as follows: qHTS assay to test for compound auto fluorescence at 535 nm (green) in HEK293 cell free culture (AID 720682). Put shortly: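 Green-label autofluorescence (485 nm excitation, 535 nm emission) measured on compound added to cell-free culture medium (DMEM, 10% FBS). Output is expressed relative to fluorescein.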
Assay [13] in a line: qHTS assay to test for compound auto fluorescence at 590 nm (red) in HepG2 cell free culture (AID 720684). Put shortly:
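Compounds are added to culture medium (MEM, 10% FBS) lacking cells, then fluorescence is read at excitation 540 nm, emission 590 nm, with Rose Bengal sodium as the equivalency standard.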

Assay [14] can be described thus: qHTS assay to test for compound auto fluorescence at 460 nm (blue) in HepG2 cell free culture (AID 720685). Put shortly:
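Compound (23 nL) or DMSO pinned into cell-free MEM with 10% FBS; blue fluorescence read at 405/460 nm excitation/emission, expressed as auto-fluorescence equivalency to triamterene.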

The nature of assay [15]: qHTS assay to test for compound auto fluorescence at 535 nm (green) in HepG2 cell free culture (AID 720686).
A short description of assay [16]: qHTS assay to test for compound auto fluorescence at 460 nm (blue) in HepG2 cells (AID 720687). Put shortly:
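HepG2 cells in MEM with 10% FBS, attached overnight at 37 C, were exposed to compound or DMSO for 1 hr at 37 C, 5% CO2. Blue fluorescence was read at 405/460 nm, with triamterene as reference fluorophore.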

The target in assay [17] is Glucocorticoid receptor (Homo sapiens) (UniProt P04150). As to the kind of experiment: qHTS assay to identify small molecule agonists of the glucocorticoid receptor (GR) signaling pathway (AID 720691; active = well fitted activation curve with a large enough effect in the signal ratio in the repeat runs, not every such curve was filed as active; the % refers to the signal ratio). Put shortly:
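Beta-lactamase reporter activity, read as fluorescence intensity, was measured in GR-bla HeLa cells exposed to compounds for 18 h at 37 C and then loaded with LiveBLAzer B/G FRET substrate for 2 h at room temperature.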

Assay [18] shares this target. Kind of assay: qHTS assay to identify small molecule antagonists of the glucocorticoid receptor (GR) signaling pathway (AID 720692; active = well fitted inhibition curve with a large enough effect in the signal ratio in the repeat runs, not every such curve was filed as active; the % refers to the signal ratio; note: potency is the fitted concentration of half-maximal effect). A digest of the protocol: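 Fluorescence from cleaved LiveBLAzer B/G FRET substrate reports GRE-driven beta-lactamase in HeLa cells; compounds are tested against 5 nM dexamethasone (final) over 18 h at 37 C, substrate incubation 2 h at room temperature.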

Assay [19] can be described thus: qHTS assay to test for compound auto fluorescence at 535 nm (green) in HepG2 cells (AID 720675).
Assay [20] in a line: qHTS assay to test for compound auto fluorescence at 590 nm (red) in HEK293 cell free culture (AID 720683). A digest of the protocol:
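Cell-free wells of DMEM with 10% FBS received compound, and intrinsic fluorescence was read at excitation/emission 540/590 nm. Values expressed as equivalence to Rose Bengal sodium.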
% is set by controls: 0 for no effect and ±100 for the full control effect.

Sequence of Glucocorticoid receptor (Homo sapiens) (P04150 whole entry, looked up): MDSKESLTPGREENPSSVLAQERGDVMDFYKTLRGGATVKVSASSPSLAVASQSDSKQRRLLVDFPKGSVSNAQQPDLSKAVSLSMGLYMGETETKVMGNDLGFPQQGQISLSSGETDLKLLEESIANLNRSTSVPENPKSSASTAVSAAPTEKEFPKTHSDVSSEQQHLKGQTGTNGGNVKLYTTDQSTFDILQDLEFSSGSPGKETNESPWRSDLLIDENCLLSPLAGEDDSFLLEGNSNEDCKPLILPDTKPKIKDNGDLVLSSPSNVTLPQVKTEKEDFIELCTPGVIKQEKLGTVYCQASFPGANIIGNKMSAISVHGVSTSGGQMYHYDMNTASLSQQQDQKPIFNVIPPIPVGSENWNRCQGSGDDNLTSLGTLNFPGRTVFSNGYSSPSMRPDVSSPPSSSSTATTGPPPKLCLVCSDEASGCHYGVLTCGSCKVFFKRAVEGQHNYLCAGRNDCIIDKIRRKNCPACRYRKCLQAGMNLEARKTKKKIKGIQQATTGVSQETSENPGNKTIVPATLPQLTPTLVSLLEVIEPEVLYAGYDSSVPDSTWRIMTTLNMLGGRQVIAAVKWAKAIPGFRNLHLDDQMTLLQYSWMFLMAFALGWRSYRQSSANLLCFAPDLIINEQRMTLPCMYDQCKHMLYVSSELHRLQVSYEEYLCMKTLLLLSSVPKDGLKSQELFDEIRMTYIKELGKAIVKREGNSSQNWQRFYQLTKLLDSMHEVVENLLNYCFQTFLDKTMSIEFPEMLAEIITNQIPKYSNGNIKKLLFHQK

On to `CC(C)CCCC(=O)O`, for which the Potency result in assay [1], in assay [2], in [3], in assay [4], in assay [5] and in assay [6] was “inactive” each time. The Potency result in [8], in [11], in [14], in assay [16], in assay [17] and in assay [18] was “inactive” throughout. Moreover, the compound was classed as inactive in [7], in assay [9], in assay [10], in assay [12], in assay [13] and in [15].

Take `C/C=C/C=C/CCCCCCCO`: the Potency entry in assay [1], in [2], in [3], in assay [4], in assay [5] and in assay [8] was “inactive” each time. Further, the Potency result in assay [11], in assay [14], in assay [16] and in [17] was “inactive” throughout. Also, the compound was called inactive in assay [7], in [19], in assay [9], in assay [10], in assay [12] and in assay [20]. Moreover, the call in assay [13] and in [15] was inactive. Moreover, the Potency in assay [18] was 38.9 µM (active).

As for `CC(COc1ccc(C(C)(C)C)cc1)OS(=O)OCCCl` (stereo unspecified), the Potency entry in assay [1], in [2], in [3], in assay [4], in [5] and in assay [6] was “inactive” in each case. Besides, the Potency entry in [8], in [11], in assay [14] and in assay [16] was “inactive” in each case. The call in assay [7], in [9], in assay [12], in assay [20], in assay [13] and in assay [15] was inactive.

On to `C/C=C(\C)C(=O)OCCC(C)CCC=C(C)C` (stereo unspecified), for which the Potency result in [1], in assay [2], in assay [3], in assay [4], in assay [5] and in assay [6] was “inactive” throughout. For the same compound, the Potency entry in [8], in assay [11], in assay [14], in assay [16] and in [18] was “inactive” in each case. Also, the compound was classed as inactive in assay [7], in assay [9], in assay [10], in assay [12], in assay [13] and in [15].

Regarding `CCn1cc(C(=O)O)c(=O)c2cc(F)c(N3CCNCC3)nc21`, the Potency result in assay [1], in assay [2], in [3], in assay [4] and in assay [5] was “inactive” in each case. Moreover, in assay [7], the fluorescence, relative to Rose Bengal was 0.819% [at 18.6 µM]. Besides, the fluorescence, % of fluorescein control is -0.0415% [at 18.6 µM] in assay [19] and -0.0379% [at 18.6 µM] in [15]. Moreover, in assay [8], the fluorescence, % of triamterene was -0.37% [at 18.6 µM]. Further, the fluorescence, % of fluorescent control was -0.616% [at 18.6 µM] in [9]; -0.0171% [at 18.6 µM] in assay [11]; -0.252% [at 18.6 µM] in assay [20]; -0.0969% [at 18.6 µM] in assay [14]; -0.0048% [at 18.6 µM] in assay [16]. Also, in assay [10], the fluorescence, % of fluorescein is -0.0016% [at 18.6 µM]. Besides, in [12], the activity change is 0.0215% [at 18.6 µM].

Take `Nc1ccc(S(=O)(=O)O)cc1`: the Potency entry in assay [1], in assay [2], in assay [3], in assay [4], in assay [5] and in assay [8] was “inactive” each time. The Potency result in assay [14] and in assay [16] was “inactive” in each case. Moreover, the compound was classed as inactive in [7], in [19], in assay [9], in [12], in assay [20] and in assay [13]. The outcome in [15] was inactive.
